PubChem BioAssay (Tox21)
Records with an inconclusive call do not appear. Entries that show only a call come without a potency. Activity calls are given as the source filed them. The call rests on the fitted dose curve; in most records, active means well fitted inhibition curve with a large enough effect in the signal ratio in the repeat runs; inconclusive means weak or mixed curves, or effect the other way; inactive means flat fitted curve, though single readings scatter; the % refers to the signal ratio.
Potency means the concentration at half of the fitted maximal effect.

Test: qHTS assay for small molecule disruptors of the mitochondrial membrane potential (AID 720635)
Settings: HepG2 mitochondrial membrane potential, Mito-MPS dye ratio; series mostly up to 83.2 µM
Excerpt: U.S. Tox21 Program National Center for Advancing Translational Sciences [NCATS] NIH Chemical Genomics Center [NCGC] U.S. Environmental Protection Agency [EPA] National Institutes of Environmental Health Sciences [NIEHS] National Toxicology Program [NTP] U.S. Food and Drug Administration [FDA] Tox21 Assay Overview: Mitochondrial membrane potential (MMP), one of the parameters for mitochondrial function, is generated by mitochondrial electron transport chain that creates an electrochemical gradient by a series of redox reactions. This gradient drives the synthesis of ATP, a crucial molecule for various cellular processes. Measuring MMP in living cells is commonly used to assess the effect of chemicals on mitochondrial function. […] The dye accumulates in the mitochondria of healthy cells as aggregates, with red fluorescence. The mitochondrial potential collapses and the dye can no longer accumulate in the mitochondria and remains in the cytoplasm in monomers, with green fluorescence.
Tox21 Assay Protocol Summary: 2,000 HepG2 cells in 5 uL/well were dispensed into black, clear-bottom 1536-well plates using a Multidrop Combi (Thermo Scientific) dispenser. The assay plates were incubated overnight at 37C to allow cells to attach to the wells, followed by the transfer of 23 nL compound or DMSO vehicle by a pin tool (Kalypsys). The plates were incubated for 1 hr at 37C and 5% CO2, followed by the addition of 5 uL of 2X Mito-MPS dye (BD Biosciences) into each well using Flying Reagent Dispenser (Aurora Discovery) and then following 30 min incubation at 37C. Fluorescence intensity (490nm excitation and 535nm emission for monomers; and 540nm excitation and 590nm emissions for aggregates) was measured using an Envision plate reader.
For `O=C(CC(=O)c1ccccc1)c1ccccc1`, the Potency was 11.7 µM (active).
For `CCOC(=S)SSC(=S)OCC`, the Potency was “inactive”.
In the case of `COc1ccccc1OC(=O)Oc1ccccc1OC`, the Potency is reported as “inactive”.
In the case of `Cn1sccc1=O`, the Potency is reported as 61.1 µM (active).
For `CCCCCOC(=O)c1ccc(O)cc1`, the Potency was 6.94 µM (active).
For `COCCCCCCCCOCCC[Si](C)(O[Si](C)(C)C)O[Si](C)(C)C`, the Potency was 4.86 µM (active).
In the case of `CC(=O)CC(=O)c1ccccc1`, the Potency is reported as “inactive”.
With `CC(C)CCCC(C)CCO` (stereo not given) the Potency was “inactive”.
With `CC(CN)CCCN` (stereo not given) the Potency was “inactive”.
For `O=C(O)Cc1cc(I)c(Oc2ccc(O)c(I)c2)c(I)c1`, the Potency was 68.6 µM (active).
For `O=C(Cl)c1c(Cl)cccc1Cl`, the Potency was “inactive”.
With `O=CNc1ccccc1` the Potency was “inactive”.
In the case of `CC(=O)O[C@H]1C[C@@H]2CC[C@@H]3[C@H](CC[C@@]4(C)[C@H]3C[C@H]([N+]3(C)CCCCC3)[C@@H]4OC(C)=O)[C@@]2(C)C[C@@H]1N1CCCCC1`, the Potency is reported as “inactive”.
In the case of `CC(C)(C)c1ccc(S)cc1`, the Potency is reported as “inactive”.
With `CCCCCCCCN(C)C` the Potency was “inactive”.
For `CC(C)(C)c1cc(CO)cc(C(C)(C)C)c1O`, the Potency was 49.5 µM (active).
With `CC(=O)NCCCS(=O)(=O)O` the Potency was “inactive”.
In the case of `Cn1c(N)nc2nc[nH]c2c1=O`, the Potency is reported as “inactive”.
In the case of `CC(=O)OCCc1ccccc1`, the Potency is reported as “inactive”.
For `CCOC(=O)CC(=O)c1cc(F)c(Cl)nc1Cl`, the Potency was “inactive”.
For `O=C(O)/C=C/c1cnc[nH]1`, the Potency was “inactive”.
In the case of `Nc1nc(CC(=O)O)cs1`, the Potency is reported as “inactive”.
For `N#Cc1cc2ccccc2c2ccccc12`, the Potency was 38.8 µM (active).
For `CN(C)CCCNCCCN`, the Potency was “inactive”.
For `CC(C)NCC(O)c1cc(O)cc(O)c1` (stereo not given), the Potency was “inactive”.
With `O=[N+]([O-])c1cc[n+]([O-])cc1` the Potency was “inactive”.
With `CC(O)C1CCCCC1` (stereo not given) the Potency was “inactive”.
For `CC(=O)OC/C=C/c1ccccc1`, the Potency was “inactive”.
For `COCCOCCOCCOCCOC`, the Potency was “inactive”.
In the case of `CC(C)c1ccc2c(C(C)C)cc(C(C)C)c(S(=O)(=O)O)c2c1`, the Potency is reported as “inactive”.
For `Cn1c(=O)c2c(ncn2CC(O)CO)n(C)c1=O` (stereo not given), the Potency was “inactive”.
For `OCC1CC2CC1C1CCC(CO)C21` (stereo not given), the Potency was “inactive”.
In the case of `Cc1cccc(C(C)(C)C)c1O`, the Potency is reported as “inactive”.
In the case of `NC(=S)N/N=C/c1cccnc1`, the Potency is reported as “inactive”.
In the case of `SC1CCCC1`, the Potency is reported as “inactive”.
With `O=C(Cl)c1ccc([N+](=O)[O-])cc1` the Potency was “inactive”.
For `COc1ccc([C@@H]2Sc3ccccc3N(CCN(C)C)C(=O)[C@@H]2OC(C)=O)cc1`, the Potency was “inactive”.
In the case of `CCOc1ccc2[nH]cc(C(=O)NCc3ccccc3)c(=O)c2n1`, the Potency is reported as 8.63 µM (active).
For `N#CCc1cccc(C(F)(F)F)c1`, the Potency was “inactive”.
For `CCOc1nc2cccc(C(=O)O)c2n1Cc1ccc(-c2ccccc2-c2nn[nH]n2)cc1`, the Potency was 8.41 µM (active).
